# Test results: PubChem BioAssay (Tox21)
# Unmarked numbers belong to inactive results. Results filed as inconclusive are left out. Entries that show only a call come without a potency. Active and inactive are the calls of the source. Calls come from the whole dose curve.
# Experiments:
# [1] = target: Acetylcholinesterase (Homo sapiens) (UniProt P22303); assay: Acetylcholinesterase (AChE) small molecule antagonists: colormetric cell-based qHTS assay (AID 1347395); note: nearly all actives have a fitted effect of over 30% in size; note: potency is the fitted concentration of half-maximal effect
# Acetylcholinesterase (Homo sapiens), sequence (P22303 whole entry, looked up): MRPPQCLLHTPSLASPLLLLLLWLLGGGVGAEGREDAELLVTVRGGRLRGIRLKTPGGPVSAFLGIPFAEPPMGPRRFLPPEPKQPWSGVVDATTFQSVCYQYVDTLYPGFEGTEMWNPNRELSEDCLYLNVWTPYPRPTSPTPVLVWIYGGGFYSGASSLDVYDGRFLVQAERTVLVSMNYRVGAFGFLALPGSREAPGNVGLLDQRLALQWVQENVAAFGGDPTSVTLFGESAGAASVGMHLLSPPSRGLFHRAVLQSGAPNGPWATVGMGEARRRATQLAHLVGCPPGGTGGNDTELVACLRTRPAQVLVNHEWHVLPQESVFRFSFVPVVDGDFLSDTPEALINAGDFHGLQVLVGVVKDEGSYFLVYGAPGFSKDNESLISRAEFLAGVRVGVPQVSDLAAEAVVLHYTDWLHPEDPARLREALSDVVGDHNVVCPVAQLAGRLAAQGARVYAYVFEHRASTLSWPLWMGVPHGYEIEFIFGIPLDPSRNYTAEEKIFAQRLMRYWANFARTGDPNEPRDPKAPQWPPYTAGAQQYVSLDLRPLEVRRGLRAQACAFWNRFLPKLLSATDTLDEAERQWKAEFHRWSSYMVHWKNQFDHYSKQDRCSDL
# Outline: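 In this cell-based qHTS, attached SH-SY5Y cells were treated with test chemicals for 30 min, after which acetylthiocholine hydrolysis was followed by DTNB colour development over 90 min at 37 C.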
# [2] = target: Acetylcholinesterase (Homo sapiens) (UniProt P22303); assay: Acetylcholinesterase (AChE) small molecule antagonists: enzyme-based qHTS assay (AID 1347397); settings: Potency: AChE enzyme activity inhibition; outcome: AChE enzyme activity inhibition; note: nearly all actives have a fitted effect of over 55% in size; note: potency is the fitted concentration of half-maximal effect
# Outline: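 Human recombinant acetylcholinesterase; substrate acetylthiocholine; thiocholine quantified with DTNB (colorimetric). Compound preincubation 30 min RT; reaction 10 min RT.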
# [3] = target: Acetylcholinesterase (Homo sapiens) (UniProt P22303); assay: Acetylcholinesterase (AChE) small molecule antagonists: enzyme-based qHTS assay with human liver microsomes (AID 1347399); settings: Potency: qHTS inhibition; outcome: qHTS inhibition; note: nearly all actives have a fitted effect of over 60% in size
# Outline: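 Recombinant human AChE (50 mU/mL in the enzyme mix) and human liver microsomes (0.25 mg/mL final) were preincubated with compound and NADPH (0.25 mg/mL final) for 30 min at 37 C. Acetylthiocholine/DTNB was then added; thiocholine was read colorimetrically after 10 min at room temperature.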
smiles,measurement,setting,value
CCN(CC)CCOc1ccc(C(O)(Cc2ccc(Cl)cc2)c2ccc(C)cc2)cc1 (stereo not drawn),Potency,[1],inactive
same,Potency,[2],inactive
same,Potency,[3],inactive
Cc1c(-c2ccccc2)oc2c(C(=O)OCCN3CCCCC3)cccc2c1=O,Potency,[1],inactive
same,Potency,[2],inactive
same,Potency,[3],inactive
CC(=O)[C@H]1CC[C@H]2[C@@H]3C=CC4=CC(=O)CC[C@@]4(C)[C@@H]3CC[C@]12C,Potency,[1],inactive
same,Potency,[2],inactive
same,Potency,[3],inactive
COC(=O)c1ccccc1Cl,Potency,[1],inactive
same,Potency,[2],inactive
same,Potency,[3],inactive
CCCCOc1cc(C(=O)OCCN(CC)CC)ccc1N,Potency,[1],inactive
same,Potency,[2],inactive
same,Potency,[3],inactive
CCOC(=O)C(C)Oc1ccc(Oc2nc3ccc(Cl)cc3o2)cc1 (stereo not drawn),Potency,[1],inactive
same,Potency,[2],inactive
same,Potency,[3],inactive
O=C(/C=C/c1ccccc1)NCCO,Potency,[1],inactive
same,Potency,[2],inactive
same,Potency,[3],inactive
O=C(OCCc1ccccc1)c1ccccc1,Potency,[1],inactive
same,Potency,[2],inactive
same,Potency,[3],inactive
COc1ccccc1OCCNCC(O)COc1cccc2[nH]c3ccccc3c12 (stereo not drawn),Potency,[1],inactive
same,Potency,[2],inactive
same,Potency,[3],inactive
NC1[C@H]2CN(c3nc4c(cc3F)c(=O)c(C(=O)O)cn4-c3ccc(F)cc3F)C[C@@H]12 (stereo partly drawn),outcome,[1],inactive
same,outcome,[2],inactive
same,outcome,[3],inactive
CC[C@H](C)[C@H](N)C(=O)O,Potency,[1],inactive
same,Potency,[2],inactive
same,Potency,[3],inactive
CCCCCCCC/C=C/C(=O)O,Potency,[1],inactive
same,Potency,[2],inactive
same,Potency,[3],inactive
Cc1ccsc1/C=C/C1=NCCCN1C,Potency,[1],17.4 µM (active)
same,Potency,[2],inactive
same,Potency,[3],inactive
COc1ccc(C(=O)NCc2ccc(OCCN(C)C)cc2)cc1OC,Potency,[1],6.92 µM (active)
same,Potency,[2],27.5 µM (active)
same,Potency,[3],inactive
Cc1c(I)c(=O)n(-c2ccccc2)n1C,Potency,[1],inactive
same,Potency,[2],inactive
same,Potency,[3],inactive
Nc1cc(C(F)(F)F)ccc1S,Potency,[1],inactive
same,Potency,[2],inactive
same,Potency,[3],inactive
c1ccc(CN(Cc2ccccc2)Cc2ccccc2)cc1,Potency,[1],inactive
same,Potency,[2],inactive
same,Potency,[3],inactive
CO[C@@H]1[C@@H](O[C@@H]2O[C@H](C)[C@@H](O[C@H]3C[C@@](C)(O)[C@@H](O)[C@H](C)O3)[C@H](N(C)C)[C@H]2O)[C@@H](CC=O)C[C@@H](C)[C@@H](O[C@@H]2CC[C@H](N(C)C)[C@@H](C)O2)/C=C/C=C/C[C@@H](C)OC(=O)C[C@H]1OC(C)=O,Potency,[1],inactive
same,Potency,[2],inactive
same,Potency,[3],inactive
COC(=O)C1CC(=O)C(C(=O)OC)CC1=O (stereo not drawn),"activity, negative = inhibition",[1],2.2% [at 10.5 µM]
same,"activity change, negative = inhibition",[2],0.472% [at 10.5 µM]
same,"activity change, negative = inhibition",[3],-0.962% [at 10.5 µM]
CCN1CCN(C(=O)N[C@@H](C(=O)N[C@@H]2C(=O)N3C(C(=O)O)=C(CSc4nnnn4C)CS[C@H]23)c2ccc(O)cc2)C(=O)C1=O,Potency,[1],inactive
same,Potency,[2],inactive
same,Potency,[3],inactive
CC(C)C[P+](C)(CC(C)C)CC(C)C,Potency,[1],40.2 µM (active)
same,Potency,[2],inactive
same,Potency,[3],inactive
C=COCCCC,Potency,[1],inactive
same,Potency,[2],inactive
same,Potency,[3],inactive
CC(C)C1OCCN1CCOC(=O)NCCCCCCNC(=O)OCCN1CCOC1C(C)C (stereo not drawn),Potency,[1],inactive
same,Potency,[2],inactive
same,Potency,[3],inactive
C[C@@H]1CC[C@H]2C(C)(C)[C@H]3C[C@@]12CC[C@@]3(C)O,Potency,[1],inactive
same,Potency,[2],inactive
same,Potency,[3],inactive
COc1cc(N)c(Cl)cc1C(=O)NC1CCN(CCCOc2ccc(F)cc2)CC1OC (stereo not drawn),Potency,[1],inactive
same,Potency,[2],inactive
same,Potency,[3],inactive
CCN(CC)CCOC(=O)C(Cc1cccc2ccccc12)CC1CCCO1 (stereo not drawn),Potency,[1],inactive
same,Potency,[2],inactive
same,Potency,[3],inactive
COCc1ccc(COC)cc1,Potency,[1],inactive
same,Potency,[2],inactive
same,Potency,[3],inactive
CCCCN(CCCC)CC(O)c1cc(Cl)cc2c1-c1ccc(Cl)cc1/C2=C/c1ccc(Cl)cc1 (stereo not drawn),Potency,[1],inactive
same,Potency,[2],inactive
same,Potency,[3],inactive
COc1c(C)c2c(c(O)c1C/C=C(\C)CCC(=O)O)C(=O)OC2,Potency,[1],inactive
same,Potency,[2],inactive
same,Potency,[3],inactive
OCCN1CCN(CCCN2c3ccccc3Sc3ccc(C(F)(F)F)cc32)CC1,Potency,[1],inactive
same,Potency,[2],inactive
same,Potency,[3],inactive
CCCCCCCC/C=C/CCCCCCCC1=NCCN1CCO,Potency,[1],inactive
same,Potency,[2],inactive
same,Potency,[3],inactive
O=C(Nc1cccc2c(=O)cc(-c3nn[nH]n3)oc12)c1ccc(OCCCCc2ccccc2)cc1,Potency,[1],inactive
same,Potency,[2],27.5 µM (active)
same,Potency,[3],inactive
CCCC(=O)C(=O)O,Potency,[1],inactive
same,Potency,[2],inactive
same,Potency,[3],inactive
CCCCCCCCCCCCCCCCCC[N+](C)(C)C,Potency,[1],inactive
same,Potency,[2],63.5 µM (active)
same,Potency,[3],inactive
OCCN1CCN(CC/C=C2/c3ccccc3Sc3ccc(C(F)(F)F)cc32)CC1,Potency,[1],inactive
same,Potency,[2],inactive
same,Potency,[3],inactive
C=CCN1C[C@H](C(=O)N(CCCN(C)C)C(=O)NCC)C[C@@H]2c3cccc4[nH]cc(c34)C[C@H]21,Potency,[1],34.7 µM (active)
same,Potency,[2],inactive
same,Potency,[3],inactive
Cc1nc(-c2ccc(OCC(C)C)c(C#N)c2)sc1C(=O)O,Potency,[1],27.5 µM (active)
same,Potency,[2],inactive
same,Potency,[3],inactive
C=CCSCC1Nc2cc(Cl)c(S(N)(=O)=O)cc2S(=O)(=O)N1 (stereo not drawn),Potency,[1],inactive
same,Potency,[2],inactive
same,Potency,[3],inactive
OCc1c[nH]c2ccccc12,Potency,[1],inactive
same,Potency,[2],inactive
same,Potency,[3],inactive
Nc1cnn([C@@H]2O[C@H](CO)[C@@H](O)[C@H]2O)c(=O)n1,Potency,[1],inactive
same,Potency,[2],inactive
same,Potency,[3],inactive
CC(O)CCCCn1c(=O)c2c(ncn2C)n(C)c1=O (stereo not drawn),Potency,[1],inactive
same,Potency,[2],inactive
same,Potency,[3],inactive
